# Screens: PubChem BioAssay, National Center for Advancing Translational Sciences (NCATS)
# HT1080 IDH1KD tx: qHTS for induction of synthetic lethality in tumor cells producing 2HG: qHTS for the HT-1080-IDH1KD cell line | HT-1080 IDH1 knockdown viability, ATP luminescence, 48 h | Potency, µM (highest dose often 46.1 µM), without a hit: top-dose activity, negative = toxicity, actives largely listed as cytotoxic | 360,000 tested, 2% active;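 note: potency is the fitted concentration of half-maximal effect; 0% = DMSO wells and -100% = cell-free medium wells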
#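 Cytotoxicity counter-line: IDH1KD HT-1080, 48 h, CellTiter-Glo. Curves classed by r2, magnitude and activity.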
# DT40 TDP1 CPT: qHTS for Inhibitors of human tyrosyl-DNA phosphodiesterase 1 (TDP1): qHTS in cells in presence of CPT. chicken DT40 Tdp1-/-;hTDP1 cells + 20 nM CPT, ATP luminescence, 48 h. Potency, µM (top dose mostly 46.2 µM), for the others: top-dose activity change, negative = growth inhibition, actives largely listed as inhibitors. 420,000 tested, 12% active. AID 686979, 2013; note: potency is the fitted concentration of half-maximal effect; nearly all actives have a fitted effect of over 55% in size
#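 Cell growth measured by CellTiter-Glo luminescence after a minimum 48 h, 37 C compound exposure with 20 nM CPT in Tdp1-knockout DT40 cells stably expressing hTDP1, seeded 400/well; qHTS titration format.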
# TDP1 cell noCPT: qHTS for Inhibitors of human tyrosyl-DNA phosphodiesterase 1 (TDP1): qHTS in cells in absence of CPT; AID 686978, 2013; DT40 Tdp1-/- hTDP1 cells, no CPT, ATP luminescence, 48 h; 420,000 tested, 15% active; Potency, µM (doses to about 46.2 µM), for the others: at the highest dose activity change, negative = growth inhibition, actives largely listed as inhibitors; note: potency is the fitted concentration of half-maximal effect; nearly all actives have a fitted effect of over 55% in size
#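 Growth of hTDP1-complemented DT40 Tdp1-knockout cells is measured by ATP luminescence after at least 48 hr compound exposure at 37 °C, with DMSO substituting for the 20 nM CPT used in the parallel screen.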
# HT1080NT lethal: qHTS for induction of synthetic lethality in tumor cells producing 2HG: qHTS for the HT-1080-NT fibrosarcoma cell line | HT-1080-NT fibrosarcoma viability, CellTiter-Glo ATP luminescence, 48 h | Potency, µM (series often up to 46.1 µM), inactives show at the top dose activity, negative = less viability, actives largely listed as cytotoxic | 360,000 tested, 1.6% active | AID 686970, 2013;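 note: NT is the 2HG producing partner of a matched IDH1 knockdown line; potency is the fitted concentration of half-maximal effect; 0% = DMSO-treated cells and -100% = media-only wells without cells; nearly all actives have a fitted effect of over 55% in size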
#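 Luminescent CellTiter-Glo readout after 48 hours of compound exposure at 37 degrees C defined viability of HT-1080-NT cells. Activity was normalized to DMSO wells and cell-free media wells; concentration-response curves were fitted and assigned curve classes.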
# ELG1 DNA repair: qHTS screen for small molecules that inhibit ELG1-dependent DNA repair in human embryonic kidney (HEK293T) cells expressing luciferase-tagged ELG1 | AID 504467, 2011 | 330,000 tested, 2.3% active | Potency, µM (top dose mostly 46.1 µM), without a hit: at the top dose activity change, negative = inhibition, usual class: inhibitors | HEK293T ELG1-luciferase reporter, luminescence, 16 h; DNA damage induced by 5-fluorouridine; note: potency is the fitted concentration of half-maximal effect; nearly all actives have a fitted effect of over 55% in size
#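 Quantitative HTS, concentration-response format. 2,000 cells/well co-treated with 5-fluorouridine and compound, 16 hr in 5% CO2 at 37 °C; ONE-Glo luminescence read after 30 min.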
# IL1B secr inh: qHTS for Inhibitors of Inflammasome Signaling: IL-1-beta AlphaLISA Primary Screen; THP-1 LPS/ATP IL-1B secretion, AlphaLISA, 16 h; stronger effect = lower value; activity change, % at 57.5 µM; 360,000 tested, 4.7% active; AID 743279, 2014; in the data active = activity change below about -50%; inconclusive = mostly about -30% to -49%
#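 Secreted IL-1B measured by AlphaLISA bead assay after 16 h compound exposure of THP-1 cells; compounds (final up to 57.5 uM) added 1 h before LPS (250 ng/mL) and ATP (1.25 mM) stimulation; lower signal means less secretion.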
# The depositor's hits bear a star; ? = inconclusive; . = no result given; [ ] = dose if it differs, or a comment. Hits are enriched below; roughly 19% of the tested compounds scored in any of these assays. Unless noted, calls come from the whole dose curve; as a rule, active = well fitted curve in the direction sought with a large enough effect; inconclusive = small, poorly fitted or top-dose-only effect, or another doubt; inactive = no such curve, though single readings can be large; an effect the other way counts as inactive or inconclusive. Unless noted, % is set by controls: 0 for no effect and ±100 for the full control effect.
SMILES,HT1080 IDH1KD tx,DT40 TDP1 CPT,TDP1 cell noCPT,HT1080NT lethal,ELG1 DNA repair,IL1B secr inh
COc1ccc(CN2CC[C@H]3C=CC[C@@H](C(=O)Nc4ccc(Cl)c(C(F)(F)F)c4)[C@H]3C2=O)cc1OC,-11%,?,11µM*,-9%,.,?
CCc1cccc(CC)c1NC(=O)CN1C(=O)C(=O)c2ccccc21,.,5.2µM*,3.3µM*,.,.,.
COc1ccc(C(=O)Nc2ccc(C)c(S(=O)(=O)N3CCCCCC3)c2)cc1,-28%,?,?,-9%,?,0
CCN(CC)S(=O)(=O)c1ccc2c(c1)N(CC(=O)Nc1c(C)cccc1C)C(=O)CO2,.,2%,-3%,.,.,.
C[C@@H]1CN([C@@H](C)CO)C(=O)CCCn2nncc2CO[C@@H]1CN(C)C(=O)c1ccc(N2CCN(C)CC2)cc1,5%,-7%,-9%,-4%,.,-10
O=C(NCCCn1ccnc1)c1cc(S(=O)(=O)N2CCOCC2)ccc1F,7%,-4%,-9%,-1%,?,32
CC(=O)C[C@H]1c2cc(C(F)(F)F)ccc2S(=O)(=O)N1c1ccc(N(C)C)cc1,-2%,7.9µM*,15µM*,-6%,.,21
CCc1ccc(-c2cc(C(=O)N/N=C/c3c[nH]c4ccccc34)[nH]n2)cc1,3.7µM*,16µM*,6.5µM*,5.2µM*,?,-53*
c1ccc(-c2ccc(-c3csnn3)cc2)cc1,7%[9.24 µM],0%,-6%,1%,?,2
O=C(c1ccccc1)N1N=C(c2ccccc2)CC1c1cccs1 (centres undefined),0%,-25%,?,-2%,2%,-15
CC[C@]12C(=O)N(C)C[C@H]([C@@H]3C(=O)N(C)C(=O)[C@@H]31)N2C(=O)c1ccc(C(C)(C)C)cc1,11%,-19%,-9%,21%,.,-12
CSc1nnc2n(-c3ccccc3)c(=O)c3c4c(sc3n12)CCC4,-14%,-12%,-37%,-8%,-4%,-6
COc1ccc(C(CCN2CCCCC2)c2c(OC)cc(OC)c3c(-c4ccccc4)cc(=O)oc23)cc1 (centres undefined),-14%,21µM*,?,-28%,-5%,-11
COc1ccc(C(=O)C2CCCN(C(=O)c3ccnn3C)C2)cc1OC (centres undefined),11%,2%,16%,5%,13%,4
CCOC(=O)N1CC=C2C(C#N)=C(N)C(C#N)(C#N)[C@H](c3ccccc3OCC)[C@H]2C1,?,?,?,?,11%,14
COC(=O)[C@]1(Cc2ccccc2)N[C@H](CN(C)C(=O)Nc2ccc(Cl)cc2)[C@@H]2C(=O)N(Cc3ccccc3)C(=O)[C@@H]21,-1%,21µM*,?,-3%,-15%,-64*
CCCCCCCCCCC[C@@H](C[C@@H]1OC(=O)[C@H]1CCCCCC)OC(=O)[C@H](CC(C)C)NC=O,-16%,?,18µM*,8%,.,-17
O=C(NC1CC2CCCC(C1)N2C(=O)Nc1ccc(Cl)c(C(F)(F)F)c1)C1CC1 (centres undefined),-12%,?,16µM*,-1%,-1%,-24
O=C(CS(=O)(=O)c1ccccc1)c1ccc2c(c1)OCCO2,3%,15µM*,18µM*,1%,?,-4
O=C(Nc1ccc(Cl)c(S(=O)(=O)N2CCOCC2)c1)C1CCC1,3%,-20%,-14%,0%,?,19
COc1ccc(OC)c(-c2ccnc(-n3ncc(C(=O)N(C)CCc4ccccn4)c3C)n2)c1,.,-10%[9.04 µM],-13%,.,.,.
Nc1ccc2nc(-c3cccc(-c4nc5ccc(N)cc5[nH]4)c3)[nH]c2c1,10%,5%,?,1%,6%,39
CCOC(=O)Cc1cc(=O)[nH]c(Nc2nc3ccccc3o2)n1,-1%,?,?,-25%,?,11
Cc1ccc(N2CCN(C(=O)NCc3noc4ccccc34)CC2C)cc1 (centres undefined),.,21µM*,?,.,.,.
Cc1ccc(SCc2[nH]nc3c2C2(C(=O)N(C)c4ccccc42)C(C#N)=C(N)O3)cc1 (centres undefined),?,-10%,?,15µM*,?,-6
SMILES,HT1080 IDH1KD tx,DT40 TDP1 CPT,TDP1 cell noCPT,HT1080NT lethal,ELG1 DNA repair,IL1B secr inh
CC(=O)Nc1ccc(CCCCc2ccc(NC(C)=O)cc2)cc1,-16%,-12%,-24%,0%,.,21
Cc1cccc(NC(=O)c2sc3nc(-c4cc5ccc(O)cc5oc4=O)[nH]c(=O)c3c2C)c1,.,21µM*,21µM*,.,.,.
Cc1ccc(N(C(=O)c2sc(C)nc2C)C(C(=O)NCc2ccco2)c2ccccc2)cc1 (centres undefined),0%,?,?,0%,-6%,-54*
O=C1c2ccccc2N2C(=O)c3ccccc3C2N1Cc1ccccc1 (centres undefined),?,?,?,3%,-15%,-29
COc1ccccc1-c1nc(SCC(=O)c2ccccc2)n[nH]1,.,?,16µM*,.,.,.
CC1CN(C(=O)CCC(=O)NCc2ccccc2Cl)c2ccccc2S1 (centres undefined),-8%,-26%,-20%,0%,3%,-11
Cc1ccc(OC(=O)c2cc(-c3ccccc3)nc3ccc(C)cc23)cc1,.,0%,-1%,.,.,.
